Assay results from the supplement of paper PMC4466140.

What was measured:
Assay in all cases: SPOT peptide array binding signal intensity (averaged, normalized) (arbitrary units (background-subtracted, floor 0; scale differs between SH3 domains)); higher = stronger binding of the SH3 domain to the peptide
AgAbp1 = target: AgAbp1
Method: (§1)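 GST-tagged SH3 domains from S. cerevisiae (Sc), A. gossypii (Ag), C. albicans (Ca) and S. pombe (Sp) were incubated at 10 ug/ml overnight at 4 C on cellulose SPOT membranes carrying 292 synthetic 15-mer peptides mined from the S. cerevisiae proteome (cysteines replaced by serines). Binding was detected with anti-GST antibody, HRP secondary and chemiluminescence, quantified with Genespotter, and reported as normalized spot intensities averaged over biological replicates.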

AgBbc1 = target: AgBbc1
Method: as §1

AgBem1-D1 = target: AgBem1-D1
Method: as §1

AgBzz1-D1 = target: AgBzz1-D1
Method: as §1

AgBzz1-D2 = target: AgBzz1-D2
Method: as §1

AgCyk3 = target: AgCyk3
Method: as §1

AgFus1 = target: AgFus1
Method: as §1

AgHof1 = target: AgHof1
Method: as §1

AgHse1 = target: AgHse1
Method: as §1

AgLsb1 = target: AgLsb1
Method: as §1

AgLsb4 = target: AgLsb4
Method: as §1

AgMyo5 = target: AgMyo5
Method: as §1

AgNbp2 = target: AgNbp2
Method: as §1

AgRvs167 = target: AgRvs167
Method: as §1

AgSho1 = target: AgSho1
Method: as §1

AgSla1-D1-D2 = target: AgSla1-D1-D2
Method: as §1

AgSla1-D3 = target: AgSla1-D3
Method: as §1

CaAbp1-D1 = target: CaAbp1-D1
Method: as §1

CaAbp1-D2 = target: CaAbp1-D2
Method: as §1

CaBbc1 = target: CaBbc1
Method: as §1

CaBem1-D1 = target: CaBem1-D1
Method: as §1

CaBzz1-D1 = target: CaBzz1-D1
Method: as §1

CaBzz1-D2 = target: CaBzz1-D2
Method: as §1

CaCyk3 = target: CaCyk3
Method: as §1

CaFus1 = target: CaFus1
Method: as §1

CaHof1 = target: CaHof1
Method: as §1

CaHse1 = target: CaHse1
Method: as §1

CaLsb1 = target: CaLsb1
Method: as §1

CaLsb4 = target: CaLsb4
Method: as §1

CaMyo5 = target: CaMyo5
Method: as §1

CaNbp2 = target: CaNbp2
Method: as §1

CaRvs167 = target: CaRvs167
Method: as §1

CaRvs167-3 = target: CaRvs167-3
Method: as §1

CaSho1 = target: CaSho1
Method: as §1

CaSla1-D1-D2 = target: CaSla1-D1-D2
Method: as §1

CaSla1-D3 = target: CaSla1-D3
Method: as §1

ScAbp1 = target: ScAbp1
Method: as §1

ScBbc1 = target: ScBbc1
Method: as §1

ScBem1-D1 = target: ScBem1-D1
Method: as §1

ScBzz1-D1 = target: ScBzz1-D1
Method: as §1

ScBzz1-D2 = target: ScBzz1-D2
Method: as §1

ScCyk3 = target: ScCyk3
Method: as §1

ScFus1 = target: ScFus1
Method: as §1

ScHof1 = target: ScHof1
Method: as §1

ScHse1 = target: ScHse1
Method: as §1

ScLsb1 = target: ScLsb1
Method: as §1

ScLsb2 = target: ScLsb2
Method: as §1

ScLsb3 = target: ScLsb3
Method: as §1

ScLsb4 = target: ScLsb4
Method: as §1

ScMyo3 = target: ScMyo3
Method: as §1

ScMyo5 = target: ScMyo5
Method: as §1

ScNbp2 = target: ScNbp2
Method: as §1

ScPex13 = target: ScPex13
Method: as §1

ScRvs167 = target: ScRvs167
Method: as §1

ScSho1 = target: ScSho1
Method: as §1

ScSla1-D1-D2 = target: ScSla1-D1-D2
Method: as §1

ScSla1-D3 = target: ScSla1-D3
Method: as §1

SpAbp1-D1 = target: SpAbp1-D1
Method: as §1

SpBbc1 = target: SpBbc1
Method: as §1

SpBzz1-D1 = target: SpBzz1-D1
Method: as §1

SpBzz1-D2 = target: SpBzz1-D2
Method: as §1

SpCyk3 = target: SpCyk3
Method: as §1

SpHof1 = target: SpHof1
Method: as §1

SpHof1-2 = target: SpHof1-2
Method: as §1

SpHof1-3 = target: SpHof1-3
Method: as §1

SpHse1 = target: SpHse1
Method: as §1

SpLsb1 = target: SpLsb1
Method: as §1

SpLsb4 = target: SpLsb4
Method: as §1

SpMyo1 = target: SpMyo1
Method: as §1

SpNbp2 = target: SpNbp2
Method: as §1

SpPex13 = target: SpPex13
Method: as §1

SpRvs167 = target: SpRvs167
Method: as §1

SpSla1-D1-D2 = target: SpSla1-D1-D2
Method: as §1

SpSla1-D3 = target: SpSla1-D3
Method: as §1

Binder: RSRRSSFAYPQQVAI
- SPOT peptide array binding signal intensity (AgAbp1): 22
- SPOT peptide array binding signal intensity (AgBbc1): 64
- SPOT peptide array binding signal intensity (AgBem1-D1): 91.5
- SPOT peptide array binding signal intensity (AgBzz1-D1): 32
- SPOT peptide array binding signal intensity (AgBzz1-D2): 50.5
- SPOT peptide array binding signal intensity (AgCyk3): 1
- SPOT peptide array binding signal intensity (AgFus1): 200
- SPOT peptide array binding signal intensity (AgHof1): 33.5
- SPOT peptide array binding signal intensity (AgHse1): 254
- SPOT peptide array binding signal intensity (AgLsb1): 2.5
- SPOT peptide array binding signal intensity (AgLsb4): 39.5
- SPOT peptide array binding signal intensity (AgMyo5): 6.25
- SPOT peptide array binding signal intensity (AgNbp2): 39
- SPOT peptide array binding signal intensity (AgRvs167): 2.33
- SPOT peptide array binding signal intensity (AgSho1): 9
- SPOT peptide array binding signal intensity (AgSla1-D1-D2): 63.5
- SPOT peptide array binding signal intensity (AgSla1-D3): 4.5
- SPOT peptide array binding signal intensity (CaAbp1-D1): 170
- SPOT peptide array binding signal intensity (CaAbp1-D2): 152
- SPOT peptide array binding signal intensity (CaBbc1): 258
- SPOT peptide array binding signal intensity (CaBem1-D1): 20.5
- SPOT peptide array binding signal intensity (CaBzz1-D1): 84.5
- SPOT peptide array binding signal intensity (CaBzz1-D2): 102
- SPOT peptide array binding signal intensity (CaCyk3): 9
- SPOT peptide array binding signal intensity (CaFus1): 262
- SPOT peptide array binding signal intensity (CaHof1): ≤ 0
- SPOT peptide array binding signal intensity (CaHse1): 4.5
- SPOT peptide array binding signal intensity (CaLsb1): 1.5
- SPOT peptide array binding signal intensity (CaLsb4): 70.5
- SPOT peptide array binding signal intensity (CaMyo5): 7.25

Binder: RKRRTHLRLPLIRSN
- SPOT peptide array binding signal intensity (AgAbp1): 23
- SPOT peptide array binding signal intensity (AgBbc1): 105
- SPOT peptide array binding signal intensity (AgBem1-D1): 130
- SPOT peptide array binding signal intensity (AgBzz1-D1): 2
- SPOT peptide array binding signal intensity (AgBzz1-D2): 34.5
- SPOT peptide array binding signal intensity (AgCyk3): 2
- SPOT peptide array binding signal intensity (AgFus1): 1070
- SPOT peptide array binding signal intensity (AgHof1): 107
- SPOT peptide array binding signal intensity (AgHse1): 1100
- SPOT peptide array binding signal intensity (AgLsb1): ≤ 0
- SPOT peptide array binding signal intensity (AgLsb4): 137
- SPOT peptide array binding signal intensity (AgMyo5): 0.5
- SPOT peptide array binding signal intensity (AgNbp2): 63.8
- SPOT peptide array binding signal intensity (AgRvs167): 2.83
- SPOT peptide array binding signal intensity (AgSho1): 37.5
- SPOT peptide array binding signal intensity (AgSla1-D1-D2): 29.5
- SPOT peptide array binding signal intensity (AgSla1-D3): 2.25
- SPOT peptide array binding signal intensity (CaAbp1-D1): 243
- SPOT peptide array binding signal intensity (CaAbp1-D2): 301
- SPOT peptide array binding signal intensity (CaBbc1): 211
- SPOT peptide array binding signal intensity (CaBem1-D1): 41.5
- SPOT peptide array binding signal intensity (CaBzz1-D1): 73.5
- SPOT peptide array binding signal intensity (CaBzz1-D2): 71
- SPOT peptide array binding signal intensity (CaCyk3): 20
- SPOT peptide array binding signal intensity (CaFus1): 1220
- SPOT peptide array binding signal intensity (CaHof1): 0.25
- SPOT peptide array binding signal intensity (CaHse1): 29.6
- SPOT peptide array binding signal intensity (CaLsb1): ≤ 0
- SPOT peptide array binding signal intensity (CaLsb4): 85
- SPOT peptide array binding signal intensity (CaMyo5): 0.5
- SPOT peptide array binding signal intensity (CaNbp2): 406
- SPOT peptide array binding signal intensity (CaRvs167): 19
- SPOT peptide array binding signal intensity (CaRvs167-3): 42
- SPOT peptide array binding signal intensity (CaSho1): 478
- SPOT peptide array binding signal intensity (CaSla1-D1-D2): ≤ 0
- SPOT peptide array binding signal intensity (CaSla1-D3): 4.62
- SPOT peptide array binding signal intensity (ScAbp1): 27
- SPOT peptide array binding signal intensity (ScBbc1): 31.1
- SPOT peptide array binding signal intensity (ScBem1-D1): 61.2
- SPOT peptide array binding signal intensity (ScBzz1-D1): 15.5
- SPOT peptide array binding signal intensity (ScBzz1-D2): 21.2
- SPOT peptide array binding signal intensity (ScCyk3): 98
- SPOT peptide array binding signal intensity (ScFus1): 573
- SPOT peptide array binding signal intensity (ScHof1): 2.75
- SPOT peptide array binding signal intensity (ScHse1): 1680
- SPOT peptide array binding signal intensity (ScLsb1): 0.25
- SPOT peptide array binding signal intensity (ScLsb2): 1
- SPOT peptide array binding signal intensity (ScLsb3): 532
- SPOT peptide array binding signal intensity (ScLsb4): 29.8
- SPOT peptide array binding signal intensity (ScMyo3): ≤ 0
- SPOT peptide array binding signal intensity (ScMyo5): 0.625
- SPOT peptide array binding signal intensity (ScNbp2): 164
- SPOT peptide array binding signal intensity (ScPex13): 1.12
- SPOT peptide array binding signal intensity (ScRvs167): 16.8
- SPOT peptide array binding signal intensity (ScSho1): 1440
- SPOT peptide array binding signal intensity (ScSla1-D1-D2): 268
- SPOT peptide array binding signal intensity (ScSla1-D3): 9.5
- SPOT peptide array binding signal intensity (SpAbp1-D1): 91.2
- SPOT peptide array binding signal intensity (SpBbc1): 2.5
- SPOT peptide array binding signal intensity (SpBzz1-D1): 189
- SPOT peptide array binding signal intensity (SpBzz1-D2): ≤ 0
- SPOT peptide array binding signal intensity (SpCyk3): 2
- SPOT peptide array binding signal intensity (SpHof1): 299
- SPOT peptide array binding signal intensity (SpHof1-2): 9
- SPOT peptide array binding signal intensity (SpHof1-3): 1060
- SPOT peptide array binding signal intensity (SpHse1): 622
- SPOT peptide array binding signal intensity (SpLsb1): 0.5
- SPOT peptide array binding signal intensity (SpLsb4): 260
- SPOT peptide array binding signal intensity (SpMyo1): 9
- SPOT peptide array binding signal intensity (SpNbp2): 350
- SPOT peptide array binding signal intensity (SpPex13): 13
- SPOT peptide array binding signal intensity (SpRvs167): 9.33
- SPOT peptide array binding signal intensity (SpSla1-D1-D2): ≤ 0
- SPOT peptide array binding signal intensity (SpSla1-D3): ≤ 0
